# GDH-TPI inh: GDH-TPI coupling enzyme inhibitors, primary screen, artefact control for M. tuberculosis FBA inhibitor project, biochemical, absorbance, full deck | GDH-TPI coupled enzyme counterscreen, NADH absorbance | inhibition, % at 4.8 µM | actives 1.2% (n = 360,000) | AID 588335, 2011; in the data active = inhibition above about 30%;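 note: 0% = DMSO wells and 100% = wells lacking the enzyme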
# SARS 3CLpro inh: SARS-CoV 3CLpro protease inhibitors, primary screen, biochemical, quenched FRET. Replicase polyprotein 1ab (Severe acute respiratory syndrome coronavirus), P0C6X7. recombinant SARS-CoV 3CLpro, quenched FRET peptide cleavage. inhibition, % at 6 µM. actives 0.14% (n = 290,000). AID 1706, 2009; in the data active = inhibition above about 12%
# PrPC surface inh: inhibitors of human cell surface prion protein PrPC, primary screen, cell-based, TR-FRET; actives 0.43% (n = 370,000); AID 720596, 2013; TR-FRET read-out; inhibition, % at 13.8 µM; in the data active = inhibition above about 24%; note: 0% = median of the test wells and 100% = reference compound wells
# Vc quorum ag: inducers of Vibrio cholerae quorum light production without autoinducers, primary screen, BH1578 luxS cqsA deficient, single point; V. cholerae BH1578 lux reporter, luminescence, 6 h; activation, % at 18.7 µM; actives 0.16% (n = 350,000); AID 588436, 2011; in the data active = activation mostly above about 9.7%, no sharp cut-off
# FBA Mtb inh: Mtb FBA enzyme inhibitors, primary screen, biochemical, fluorescence, strain H37Rv; Fructose-bisphosphate aldolase (Mycobacterium tuberculosis (strain ATCC 25618 / H37Rv)), …; AID 588726, 2011; inhibition, % at 1 µM; actives 2.3% (n = 360,000); purified M. tuberculosis FBA, fluorescence read-out; in the data active = inhibition above about 27%;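 note: 0% = vehicle and 100% = reference inhibitor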
# Target sequence (P9WQA3 whole entry, looked up): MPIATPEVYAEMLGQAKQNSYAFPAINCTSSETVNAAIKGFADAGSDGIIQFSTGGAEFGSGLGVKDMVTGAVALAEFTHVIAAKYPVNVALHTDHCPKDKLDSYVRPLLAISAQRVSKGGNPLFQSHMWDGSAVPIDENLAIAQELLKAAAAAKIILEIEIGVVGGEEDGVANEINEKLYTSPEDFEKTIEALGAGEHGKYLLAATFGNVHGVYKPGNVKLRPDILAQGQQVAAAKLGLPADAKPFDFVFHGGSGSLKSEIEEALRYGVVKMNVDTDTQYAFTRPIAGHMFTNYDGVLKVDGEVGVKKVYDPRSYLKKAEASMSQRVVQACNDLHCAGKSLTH
# * = called active by the depositor; i = inactive; · = no result given; + = active, no number. The list is not random: actives were taken first. Their share in the collection is about 3.9%.
SMILES,GDH-TPI inh,SARS 3CLpro inh,PrPC surface inh,Vc quorum ag,FBA Mtb inh
CC(/C=C/c1ccc(N(C)C)cc1)=N/N=C1/NC(=O)CC(C(=O)Nc2ccc(Cl)cc2)S1 (stereo not drawn),27,-4,0,-1,-8
O=S(=O)(c1ccc(N2CCC(c3ccc(Cl)cc3)=N2)cc1)N(CCO)CCO,32*,5,-9,0,+
COc1cc(C(=O)NCC(=O)N/N=C/c2ccc(-c3ccc([N+](=O)[O-])cc3)o2)cc(OC)c1OC,15,1,-22,0,-12
O=C(CCC(=O)Nc1nnc(C2CCCCC2)s1)NCc1ccccc1,-2,2,6,0,-5
CC(=O)c1ccc(N2CCN(C(=O)CCCc3nc4ccccc4s3)CC2)cc1,32*,1,2,0,1
COc1cccc(C(=O)C2CCCN(Cc3ccccn3)C2)c1 (stereo not drawn),11,5,2,-1,-1
Cc1ccc(C(=O)N/C(=C\c2cn(C)c3ccccc23)C(=O)NCCCn2ccnc2)cc1,14,4,-5,4,-1
COc1ccc(/C(C)=N/N=C2/NC(=O)CC(C(=O)O)S2)cc1F (stereo not drawn),52*,-1,-5,0,-5
COC(=O)c1ccccc1-c1ccc(/C=N/Nc2nc(N3CCCC3)nc(N3CCCC3)n2)o1,61*,6,1,0,23
CCN(CC)CCOc1ccc(-c2c(C)c3c(ccc4ccccc43)oc2=O)cc1,9,·,-1,-1,4
Nc1ccccc1-c1n[nH]c(=S)s1,11,2,·,i,61*
O=C(Nc1cccc(F)c1)OCCN1CCCC12CCC(c1ccccc1)CC2 (stereo not drawn),·,·,3,·,·
Nc1nc(Nc2ccccc2)sc1C(=O)c1ccccc1,9,2,1,-1,-1
Cc1ccc2c(C)c3ccc4ccccc4c3c[n+]2c1,11,·,-34,·,+
C/C(=N\NC(=O)c1ccncc1)c1cc2ccccc2oc1=O,2,1,-1,0,-2
CN(C)c1nc(NCc2ccccc2)nc(Oc2ccc(=O)[nH]n2)n1,-11,1,-1,17*,-2
Cc1ccc(C)c(OCCC(=O)N2CCN(S(=O)(=O)c3ccc([N+](=O)[O-])cc3)CC2)c1,8,·,-6,0,-1
COc1ccc(/C=N/N=C/c2ccc(OC)c(OC)c2)cc1OC,9,4,-3,i,0
O=C(Nc1cccc(/C=C/c2nc3ccccc3c(=O)[nH]2)c1)c1ccccc1Cl,49*,3,-4,i,-2
CCCC[C@@H]1C(=O)N2N=C(c3ccccc3)c3ccccc3[C@H]2N2N=C(c3ccccc3)c3ccccc3[C@@H]12,·,·,1,·,·
CC[C@@H](C)[C@H](NC(=O)Cc1c(C)c2cc3c(C)c(C)oc3c(C)c2oc1=O)C(=O)O,6,3,1,1,1
COc1ccc2sc(-c3ccc(S(C)(=O)=O)cc3)c(C(=O)NCCc3c[nH]c4ccccc34)c2c1,9,·,-21,-7,9
CCCn1c(=O)[nH]c(=O)c2c1nc(-c1ccc(C#N)cc1)n2CCOC,-2,-6,0,0,+
CC1CCC2(CC1)CCC2NCc1ccc(Cl)c(Cl)c1 (stereo not drawn),·,·,0,·,·
Clc1cncc(Cl)c1N/N=C/c1ccncc1,36*,2,-16,0,-1
SMILES,GDH-TPI inh,SARS 3CLpro inh,PrPC surface inh,Vc quorum ag,FBA Mtb inh
CCC(=O)/C=C1/Sc2ccc(OC)cc2N1CC,35*,2,-1,-2,-1
CCCCc1cc(=O)oc2cc(C)cc(OCC(=O)O)c12,23,-5,3,i,152*
Cc1noc(C)c1S(=O)(=O)N1CCCc2nc(-c3ccccc3)ccc21,·,·,-3,·,·
O=C(N/N=C/c1ccsc1)c1cc2ccccc2o1,24,-3,9,-11,1
Clc1ccc2nc(-c3ccccc3)cn2c1,5,-3,0,0,5
COC(=O)[C@]12C[C@H](CC(=O)NCCC(C)C)C(=O)N(CCc3ccc(OC)c(OC)c3)C1=C[C@H](C(C)C)O[C@@H]2C1CC1,·,·,-4,·,·
Cc1cccn2c(=O)nc(SCC(=O)c3ccc(Cl)cc3)nc12,11,·,7,89*,0
O=C1NC(=Nc2ccccc2)S/C1=C\c1ccccc1,33*,-6,2,i,0
COc1cccc(C(=O)Nc2nnc(S(=O)(=O)Nc3cccc(C)c3)s2)c1,37*,6,3,i,6
CCOC(=O)N1CCc2c(sc3c2C(=O)NC(c2ccccc2)N3)C1 (stereo not drawn),12,-4,·,0,58*
CC=CC(C)=CC(C)C(=O)CC(O)CC1CC(=O)NC(=O)C1 (stereo not drawn),3,·,46*,i,-2
CC1(C)CC(=O)c2cc(OCC(=O)N3CCN(Cc4ccccc4)CC3)ccc2O1,4,-1,0,i,7
OCCN1CCN(c2nc(NCc3ccco3)c3ccccc3n2)CC1,18,-2,-6,0,7
O=C(COc1cc(O)c2c(=O)c3ccccc3oc2c1)OCc1ccccc1,14,-3,-1,4,1
Cc1cccc(C(=O)OCC(=O)c2csc(N3CCCCC3)n2)c1[N+](=O)[O-],36*,·,3,i,1
Cc1ccsc1/C=N/NC(=O)c1ccc(Cn2cc(Br)cn2)o1,35*,-1,-4,-3,2
CS(=O)(=O)c1ccc2sc(NC(=O)c3cc4ccccc4o3)nc2c1,72*,-4,-10,0,5
CC(=O)c1cccc(CN2CCC(CO)(CCCc3ccccc3)CC2)c1,11,4,-5,0,139*
CCN(c1ccc(NC(=O)COC(=O)CCc2cc(OC)c(OC)c(OC)c2)cc1)C(C)C,2,5,-3,0,3
C(=C\c1ccco1)/C=N/n1cnnc1,51*,-2,-1,·,-8
COc1cccc(/C=C2\SC(=S)N(N3C(=O)CCCC3=O)C2=O)c1,0,4,12,i,1
COc1ccc(OC)c(C(O)c2ncc(-c3ccccc3OC)[nH]2)c1 (stereo not drawn),4,·,-1,i,2
